Measurements: PubChem BioAssay (NCI)
This is part of a sample that, as a whole, favours compounds with a hit. Of some 83,000 tested, about 20% had one in any assay.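 Results are percent growth after 48 hours of single-concentration exposure. 100 means growth as in untreated cells, lower positive values show inhibition; negative values down to -100 show cell death.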 A number with no mark means an inactive call. The source made the active and inactive calls. The calls were made as follows: active = growth percent below 10; inactive = the rest.

Experiments:
Assay in all cases: NCI-60 one-dose screen, 48 h (100 = growth as untreated, 0 = no growth, -100 = all killed)
Conditions in all cases: 10 µM unless noted
[1] = system: NCI-H23 lung
[2] = system: NCI-H226 lung
[3] = system: NCI-H322M lung
[4] = system: HOP-62 NSCLC
[5] = system: NCI-H460 lung
[6] = system: NCI-H522 lung
[7] = system: 786-0 renal
[8] = system: COLO 205 colon
[9] = system: DU-145 prostate
[10] = system: K-562 leukemia
[11] = system: MALME-3M melanoma
[12] = system: MDA-MB-231 breast
[13] = system: RXF 393 renal
[14] = system: SF-268 CNS
[15] = system: SF-295 CNS
[16] = system: SF-539 CNS
[17] = system: UACC-257 melanoma
[18] = system: M14 melanoma
[19] = system: HCT-15 colon
[20] = system: A549/ATCC NSCLC

SMILES	growth [1]	growth [2]	growth [3]	growth [4]	growth [5]	growth [6]	growth [7]	growth [8]	growth [9]	growth [10]	growth [11]	growth [12]	growth [13]	growth [14]	growth [15]	growth [16]	growth [17]	growth [18]	growth [19]	growth [20]
O=C1NC(=O)/C(=C\c2ccccc2)C2=C1CCCC2	-44.7% (active)	92.3%	107%	119%	85.5%	-87.4% (active)	61.7%	-63.2% (active)	25.7%	-37.8% (active)	50.6%	92.1%	13.3%	39.4%	88.2%	27.4%	-64.6% (active)	36.4%	20.9%	
NC(N)=NN=c1c(=O)c2ccccc2c1=O	58%	94.6%	102%	32.3%	0.312% (active)	80.8%	108%		-97.4% (active)		-96.4% (active)	90.8%		50.6%	66%	112%	106%	-90.8% (active)	43.4%	95.1%
COc1ccc(-c2c3c(nn2-c2ccc(N)cc2)CCc2cnoc2-3)cc1OC	93.4%	95.8%	103%	104%	101%	70.4%	84.9%				106%	88.5%	93%	90.8%	85.4%	94.5%	112%	97.8%	85.6%	85.2%
O=C(CCc1nnc2sc(-c3ccc(Cl)cc3Cl)nn12)c1nc2ccccc2[nH]1	-35.1% (active)	-78.4% (active)	-54.7% (active)	-56.9% (active)	-57.8% (active)	-74.7% (active)	-94.7% (active)				-26.5% (active)	-54.2% (active)	-92.9% (active)	15.2%	-37.4% (active)	-19% (active)	-69.9% (active)	-47.5% (active)		-46.1% (active)
C[N+]1(CCc2ccccc2)CCC(CCC2CC[N+](C)(CCc3ccccc3)CC2)CC1 (configuration not stated)	87.4%	92.1%	120%	66.9%	103%	98.8%	110%	104%	117%	129%	118%	101%	105%	102%	97.1%	106%	110%	103%	104%	
Cn1cc(-c2csc(-c3c[nH]c4ncccc34)n2)c2cc(Br)cnc21	31.6%	49%	59.9%	-19.7% (active)	7.22% (active)	-2.08% (active)	20%				32.8%	-1.21% (active)	26.1%	64.8%	-1.78% (active)	70.1%	57.1%	35.2%	66.8%	5.11% (active)
O=c1[nH]c(Cl)nc2c1cnn2-c1ccccc1	81.3%	92.5%	112%	91.3%	95.3%	97.1%		107%	104%	43%	104%	92.3%	111%	93%	85.2%	77.2%	106%	84.9%	94.7%	113%
Cn1cc(-c2csc(-c3cn(C)c4ncccc34)n2)c2cccnc21	92.1%	107%	106%	123%	98.4%	87.1%	83.1%				106%	93.7%	98.4%	106%	98.3%	99%	99.8%	96%		89.7%
O=C(Nc1ccc(Cl)cc1)Nc1ccc(Oc2nncc3ccccc23)cc1	0.498% (active)	-54.5% (active)	60.9%	12.9%	21.5%	-46.3% (active)		11.9%	11.2%	5.58% (active)	0.777% (active)	-25.2% (active)	-91.2% (active)	12.6%	40.7%	-76.5% (active)	34.4%	7.3% (active)	2.76% (active)	40%
N#CCCCCCn1c2ccccc2c2c3c(c4c5ccccc5[nH]c4c21)C(=O)N(O)C3=O	-5.54% (active)	43.3%	19.9%	18.4%	-7.73% (active)	-53.9% (active)		26.7%	18.5%	6.27% (active)	-34.6% (active)	16.1%	-30.7% (active)	11.3%	-17.2% (active)	-95.4% (active)	20.5%	11.9%	15.9%	25%
Cn1cc(-c2csc(-c3cn(C)c4ncccc34)n2)c2cc(F)cnc21	70.5%	94.4%	112%	99.1%	84.1%	22.2%	91%				80.7%	62.6%	82.4%	95.4%	69.5%	101%	84.1%	62.8%	61%	73.6%
CCC1=C(c2ccc(OC)cc2)C(C)Oc2cc(OC(C)=O)ccc21 (configuration not stated)	82%	83.1%	116%	99.7%	93%	78.8%	101%	103%	102%	50.2%	98%	90.4%	85.3%	86.9%	99.4%	84.3%		83.4%	85.5%	
Cn1cc(-c2csc(-c3c[nH]c4ncccc34)n2)c2cc(F)cnc21	74%	73.5%	70.7%	79.5%	61.3%	86.8%	90.5%				95.5%	57%	59.8%	91.7%	74.3%	90.9%	96.2%	58.7%	61.3%	85.3%
O=C(NN(C(=O)c1ccccc1)c1cccs1)c1ccccc1	103%	99.8%	94%	97%	116%	91.3%	100%	106%	123%	109%	97.3%	93.4%	115%	112%	116%	110%	139%	101%	101%	
Nc1nc2ncc(CCNc3ccc(C(=O)NC(CCC(=O)O)C(=O)O)cc3)nc2c(=O)[nH]1 (configuration not stated)	43.3%	102%	122%	90.6%	108%	28%	93.1%	118%	109%	127%	118%	115%		110%	113%	94.3%	75.2%	114%	98.2%	
O=c1[nH]c(=O)n(C2CC(O)C(CO)O2)cc1C(F)(F)F (configuration not stated)	-5.01% (active)	57%	76%	33.1%	19.2%	-12% (active)	12.7%	69.2%	6.03% (active)	62.4%	51.4%	102%		30.7%	6.84% (active)	8.46% (active)		15.8%	73.9%	
Cn1c(=O)c2nc(SCc3ccccc3)n(C)c2n(C)c1=O	108%	102%	109%	107%	109%		109%	104%	117%	103%	143%	97.7%	112%	106%	117%	101%	111%	107%	98.8%	99.2%
COc1ccc2c(c1)C(=O)/C(=C/c1cccc(OCC(=O)c3ccccc3)c1)CC2	87.4%	75.9%	108%	101%	113%	64.7%	87.6%	136%		33.4%	97.6%	83.6%		91.8%	104%	93.5%	91.7%	92.2%	89.7%	

SMILES	growth [1]	growth [2]	growth [3]	growth [4]	growth [5]	growth [6]	growth [7]	growth [8]	growth [9]	growth [10]	growth [11]	growth [12]	growth [13]	growth [14]	growth [15]	growth [16]	growth [17]	growth [18]	growth [19]	growth [20]
c1ccc2c(c1)[nH]c1c2cc[n+]2cc3c(cc12)CCCC3	40.6%	35.5%	29.8%	18.8%	15.2%		48.7%	36.3%	40.9%	16.9%	3.13% (active)	31.4%	76.8%	23%		37.6%	38.4%	19.7%	96.9%	64%
COc1c(O)cc2oc3cc(O)c(CC=C(C)C)c(O)c3c(=O)c2c1C/C=C(\C)CCC=C(C)C	33.5%	105%	90.1%	41.2%	33.6%		30.2%	81.7%	81.1%	27.2%	127%	5.81% (active)	-22.5% (active)	64.7%	87.2%	93.2%	103%	52%	73%	45.1%
CCCCOc1ccc(C(C)(C)c2ccc(OCCCC)cc2)cc1	103%	104%	99.1%	102%	113%	92.3%	91%	121%	107%		98.7%	111%	125%	115%		92.1%		104%	107%	
O=C(Cc1ccccn1)C(F)(F)C(F)(F)C(F)(F)F	104%	102%	116%	97.5%	111%	111%	104%	127%	112%		110%	102%	125%	125%		104%		110%	109%	
CCN1C2=C(SC(=S)C1=C1SC(C(=O)OC)=C(C(=O)OC)S1)SC(=Nc1ccc(OC)cc1)C2=O	-42.5% (active)	-66.7% (active)	48.4%	-13.7% (active)		-15.2% (active)	-64.6% (active)	-3.6% (active)	-46.1% (active)	7.47% (active)	-28% (active)	4.53% (active)	-87.7% (active)	1.48% (active)	2.33% (active)	-24.1% (active)	-55.1% (active)			17.7%
Clc1ccc(-n2cnc3c(Cl)ncnc32)cc1Cl	87%	102%	64.8%	83.6%	101%		98.7%	92.2%	76.6%	61.1%	85%	87.5%	97.3%	78.3%	119%	104%	84.4%	48.4%	60.4%	95.5%
CCC(CCC(C)C1CCC2C3CC=C4CC(O)CCC4(C)C3CCC12C)C(C)C (configuration not stated) (tested in a mixture with another compound)	112%	101%	145%	114%	96.6%	116%	96%	107%	115%	82%	138%	115%		79.9%	76.9%	80.3%		92.2%	95.6%	
CC/C(=C\c1ccc(N(C)C)cc1)c1ccncc1	63.3%	74.8%	94.6%	46.6%	14.3%		54.6%	36.1%	85%	16.2%	9.47% (active)	51.6%	91.1%	71.7%	49%	58.6%	75%	29.6%	37.5%	43.5%
Cn1cnc([N+](=O)[O-])c1S(=O)(=O)Oc1ccc(Cl)cc1	96%	97.8%	104%	92.3%	103%		94.4%	-90% (active)	81.5%	16.1%	-70.4% (active)	65.4%	81.8%	93%	94.5%	81.4%	57%	61%	59%	96%
C[C@]12C[C@H](O)[C@H]3[C@@H](CCC4=CC(=O)CC[C@@]43C)[C@@H]1CC[C@@H]2C(=O)CO	11%	79.5%	105%	102%	103%	16%	101%	96%	108%	66.7%	95.3%	80.5%		98.8%	126%	89.3%		107%	92%	
OC(c1cc(C(F)(F)F)nc2c(C(F)(F)F)cccc12)C1CCCCN1 (configuration not stated)	78.4%	73.1%	64.8%	74.4%	13.8%	-4.33% (active)	56.7%	29.3%	78.8%	14.7%	100%	47.1%		47.9%	88.2%	82.8%		76%	77.5%	
CC(C)C/C(=N\NC(=O)c1ccncc1)c1cc(Cl)ccc1O	23.1%	50.5%	13.1%	30.6%	8.41% (active)		-1.16% (active)	13.9%	23.5%	9.61% (active)	21.7%	36.3%	40.2%	24.9%	19.2%	12%	6.11% (active)	2.19% (active)	23%	20.8%
COc1cccc(CCC2C(=O)CCCC2=O)c1	103%	111%	102%	106%	117%		108%	99.5%	105%	109%	115%	114%	134%	98.1%	118%	98.8%	108%	113%	108%	108%
CN1CCCC1c1cccnc1 (configuration not stated)	2.54% (active)	96.4%	105%	113%	98.6%	17.3%	108%	105%	110%	106%	128%	97.3%		111%	124%	85.2%		119%	100%	
CN(C)CCCN1c2nc3ccccc3cc2Sc2cc3ccccc3nc21	-34.2% (active)	40.1%	18%	32%	-89.1% (active)	-67.7% (active)	-86.3% (active)	-89.2% (active)		4.31% (active)	-75.9% (active)	-82.8% (active)		27.2%	-74.7% (active)	-94.6% (active)	-69.5% (active)	-70.6% (active)	2.14% (active)	
CC(C)COCC(CN(Cc1ccccc1)c1ccccc1)N1CCCC1 (configuration not stated)	60.7%	65.8%	78.8%	71.3%	43.8%	32.1%	68.2%	40.1%	70%	31.3%	84.3%	29.5%		71.5%	63.6%	78.5%		51.9%	55.7%	
O=C(/C=C/c1ccccc1)CC(c1ccccc1)N1CCOCC1 (configuration not stated)	96.6%	99.5%	121%	102%	106%		4.06% (active)	76.3%	91.3%	49.9%	138%	60.3%	102%	97.3%	98.7%	69.3%	98.8%	-35% (active)	61.5%	63%
